Structures are written as SMILES. Records with an inconclusive call do not appear. Active and inactive are the calls of the source. How the source made its calls: active means hit-call score of the fitted dose curve at least 0.9, where 1 is the maximum; inconclusive means response in the unintended direction; inactive means score below 0.9.

Chain of sheep Cyclooxygenase-1 (Cox1), PTGS1 (gene 443551) (P05979 whole entry, looked up): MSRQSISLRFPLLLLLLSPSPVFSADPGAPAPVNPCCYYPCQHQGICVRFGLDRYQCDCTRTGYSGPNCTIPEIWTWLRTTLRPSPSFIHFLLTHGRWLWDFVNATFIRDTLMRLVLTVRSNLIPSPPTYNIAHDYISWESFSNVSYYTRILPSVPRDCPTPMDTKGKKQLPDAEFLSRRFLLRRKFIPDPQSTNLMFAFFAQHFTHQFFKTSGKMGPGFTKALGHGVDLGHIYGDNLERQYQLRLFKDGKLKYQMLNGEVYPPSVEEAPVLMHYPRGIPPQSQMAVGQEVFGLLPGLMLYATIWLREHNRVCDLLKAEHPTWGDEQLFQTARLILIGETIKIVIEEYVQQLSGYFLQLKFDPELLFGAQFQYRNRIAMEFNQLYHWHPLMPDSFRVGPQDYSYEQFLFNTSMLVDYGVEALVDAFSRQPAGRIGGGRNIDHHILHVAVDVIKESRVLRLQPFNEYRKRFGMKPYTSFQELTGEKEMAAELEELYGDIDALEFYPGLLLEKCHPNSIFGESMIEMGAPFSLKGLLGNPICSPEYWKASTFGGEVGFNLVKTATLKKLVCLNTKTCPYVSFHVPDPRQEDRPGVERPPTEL
Chain of human Phosphoinositide 3-kinase alpha (PI3Ka), PIK3CA (gene 5290) (P42336 whole entry, looked up): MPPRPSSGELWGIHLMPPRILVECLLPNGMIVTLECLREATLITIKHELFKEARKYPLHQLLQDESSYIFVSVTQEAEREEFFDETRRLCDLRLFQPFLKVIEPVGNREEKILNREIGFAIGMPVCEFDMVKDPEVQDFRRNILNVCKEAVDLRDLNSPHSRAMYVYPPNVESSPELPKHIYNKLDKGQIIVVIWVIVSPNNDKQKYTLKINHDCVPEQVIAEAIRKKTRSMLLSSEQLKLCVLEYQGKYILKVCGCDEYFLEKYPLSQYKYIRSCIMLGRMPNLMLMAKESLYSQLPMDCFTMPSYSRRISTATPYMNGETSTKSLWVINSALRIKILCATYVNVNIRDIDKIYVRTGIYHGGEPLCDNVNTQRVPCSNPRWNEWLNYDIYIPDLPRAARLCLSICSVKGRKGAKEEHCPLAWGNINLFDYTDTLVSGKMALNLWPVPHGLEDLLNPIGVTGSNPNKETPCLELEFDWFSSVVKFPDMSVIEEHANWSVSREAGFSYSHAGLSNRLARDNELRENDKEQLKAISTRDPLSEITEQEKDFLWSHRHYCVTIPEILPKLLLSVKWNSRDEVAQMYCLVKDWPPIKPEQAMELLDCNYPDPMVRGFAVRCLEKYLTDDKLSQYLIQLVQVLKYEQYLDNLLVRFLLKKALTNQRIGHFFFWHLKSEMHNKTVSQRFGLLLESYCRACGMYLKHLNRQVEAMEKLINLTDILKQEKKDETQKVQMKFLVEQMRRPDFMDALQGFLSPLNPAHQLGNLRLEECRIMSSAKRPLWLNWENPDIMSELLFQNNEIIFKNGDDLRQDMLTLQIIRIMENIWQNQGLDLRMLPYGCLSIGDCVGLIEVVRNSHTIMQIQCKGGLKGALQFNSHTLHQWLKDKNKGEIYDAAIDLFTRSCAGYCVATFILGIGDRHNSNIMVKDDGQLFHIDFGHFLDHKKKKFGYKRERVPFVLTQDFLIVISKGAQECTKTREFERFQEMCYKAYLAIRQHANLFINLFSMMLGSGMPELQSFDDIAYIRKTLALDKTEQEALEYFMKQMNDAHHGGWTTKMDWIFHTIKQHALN
Chain of human Vascular Endothelial Growth Factor Receptor 1 (VEGFR1), FLT1 (gene 2321) (P17948 whole entry, looked up): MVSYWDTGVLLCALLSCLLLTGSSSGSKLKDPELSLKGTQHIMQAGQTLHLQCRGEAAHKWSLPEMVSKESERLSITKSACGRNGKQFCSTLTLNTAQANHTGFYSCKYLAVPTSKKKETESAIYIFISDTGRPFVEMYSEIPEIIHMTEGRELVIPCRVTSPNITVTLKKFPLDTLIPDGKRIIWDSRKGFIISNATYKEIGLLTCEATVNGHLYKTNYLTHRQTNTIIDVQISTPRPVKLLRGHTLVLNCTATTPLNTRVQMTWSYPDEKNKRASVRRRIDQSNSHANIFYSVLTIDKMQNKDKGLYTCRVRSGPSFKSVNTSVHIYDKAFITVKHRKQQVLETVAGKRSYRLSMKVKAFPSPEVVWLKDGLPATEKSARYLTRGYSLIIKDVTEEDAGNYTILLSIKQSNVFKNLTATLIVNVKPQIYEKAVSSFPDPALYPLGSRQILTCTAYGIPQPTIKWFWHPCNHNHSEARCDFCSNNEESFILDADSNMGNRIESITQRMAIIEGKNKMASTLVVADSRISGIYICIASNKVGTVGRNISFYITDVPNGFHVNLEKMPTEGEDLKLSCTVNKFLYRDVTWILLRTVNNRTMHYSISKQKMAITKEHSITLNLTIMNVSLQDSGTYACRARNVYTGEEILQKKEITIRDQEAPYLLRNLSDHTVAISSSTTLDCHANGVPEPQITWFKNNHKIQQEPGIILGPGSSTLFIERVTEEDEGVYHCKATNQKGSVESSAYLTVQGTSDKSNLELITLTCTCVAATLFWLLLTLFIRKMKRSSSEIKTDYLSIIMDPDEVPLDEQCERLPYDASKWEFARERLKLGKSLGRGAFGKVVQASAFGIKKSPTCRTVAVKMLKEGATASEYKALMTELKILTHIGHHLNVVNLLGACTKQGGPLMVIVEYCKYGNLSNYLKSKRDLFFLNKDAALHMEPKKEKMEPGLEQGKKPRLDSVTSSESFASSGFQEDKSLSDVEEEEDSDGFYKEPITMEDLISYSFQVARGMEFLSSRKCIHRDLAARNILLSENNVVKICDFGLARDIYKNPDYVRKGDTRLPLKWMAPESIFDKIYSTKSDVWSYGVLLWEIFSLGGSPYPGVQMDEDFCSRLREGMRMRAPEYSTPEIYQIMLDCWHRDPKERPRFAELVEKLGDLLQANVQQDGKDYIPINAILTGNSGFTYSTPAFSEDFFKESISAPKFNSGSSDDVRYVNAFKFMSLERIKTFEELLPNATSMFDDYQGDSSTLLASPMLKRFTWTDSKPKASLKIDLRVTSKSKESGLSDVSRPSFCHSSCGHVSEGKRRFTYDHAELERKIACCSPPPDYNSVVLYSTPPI

One assay concerns the target human Phosphoinositide 3-kinase alpha (PI3Ka), PIK3CA (gene 5290) (UniProt P42336). Briefly: NVS_ENZ_hPI3Ka: NovaScreen (NVS) Enzymatic Assay for human Phosphoinositide 3-kinase alpha (PI3Ka) (AID 2283196). In a few lines:
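Recombinant human PI3Kα with fluorescent substrate, 1 h, product separated by electrophoretic mobility shift; 25 uM duplicate screen, hits (e.g., 30% inhibition) retested singly up to 50 uM; loss of signal vs DMSO.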
Turning to `CC(=O)c1c(C)c([N+](=O)[O-])c(C(C)(C)C)c([N+](=O)[O-])c1C`, the call was inactive.
Same read-out and setting: in the case of `O=CN1CCOCC1` it was “inactive”.
In general, AC50 refers to the concentration at which the activity in the assay is half-maximal. On to `OCCCCC(O)CO` (stereo not given), for which the AC50 was 0.803 µM (active).
On to `COC(C)(C)CC(C)=O`, for which the outcome was inactive.
In the case of `C=CC(=O)OCCCC`, the AC50 is 0.00235 µM (active).
For `CCOc1ccc(NC(=O)CC(C)=O)cc1`, the call was inactive.
Same read-out and setting: in the case of `CC(=O)CC(=O)Nc1ccccc1` it was “inactive”; in that of `Cc1ccc(C)o1`, “inactive”.

Another assay has as its target human Vascular Endothelial Growth Factor Receptor 1 (VEGFR1), FLT1 (gene 2321) (UniProt P17948). The experiment in a line: NVS_ENZ_hVEGFR1: NovaScreen (NVS) Enzymatic Assay for human Vascular Endothelial Growth Factor Receptor 1 (VEGFR1) (AID 2283226). Put shortly:
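Cell-free assay of recombinant human VEGFR1 kinase with substrate, measured 1 h after dosing; fluorescence with electrophoretic mobility-shift separation of substrate and product, referenced to DMSO; primary screen at 25 uM in duplicate, actives then run in concentration series.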
Take `CC(=O)Nc1ccc(C(=O)CCl)cc1`: the concentration at half-maximal activity (AC50) was 40.1 µM (active).
On to `O=[N+]([O-])c1cccc(Cl)c1`, for which the compound was called inactive.
As to `[O-]n1ccccc1=S.[O-]n1ccccc1=S.[Zn+2]`, the outcome was inactive.

In a further assay the target is sheep Cyclooxygenase-1 (Cox1), PTGS1 (gene 443551) (UniProt P05979). The experiment in a line: NVS_ENZ_oCOX1: NovaScreen (NVS) Enzymatic Assay for sheep Cyclooxygenase-1 (Cox1) (AID 2283239).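 Further: actives reduce cyclooxygenase activity so potencies are for inhibitors.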 In a few lines:
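Tested in duplicate at 25 uM, then in concentration series if active, against seminal vesicle extract from sheep. Enzyme activity was measured colorimetrically at 0.66 hour and normalised to DMSO.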
For the compound `CC(=O)Nc1ccc(C(=O)CCl)cc1`, the compound was called inactive.
On to `O=[N+]([O-])c1ccc(O)cc1C(F)(F)F`, for which the compound was classed as inactive.
Same read-out and setting: next, `c1ccc2[nH]cnc2c1`: “inactive”.
As to `c1ccc(CCc2ccccc2)cc1`, the result was inactive.
`CN(C)C(=O)Nc1ccc(Oc2ccc(Cl)cc2)cc1`: the AC50 is 25 µM (active).
In the case of `[O-]n1ccccc1=S.[O-]n1ccccc1=S.[Zn+2]`, the AC50 is 5.57 µM (active).
Regarding `CCOC(=O)[C@@H](C)Oc1ccc(Oc2nc3ccc(Cl)cc3o2)cc1`, the result was inactive.
As for `CC1(C)C2=CCCC(C)(C)[C@]23CC[C@H]1C3`, the AC50 was 16.4 µM (active).
In the case of `CC(=O)C1(C)CC2=C(CCCC2(C)C)CC1C` (stereo not given), the compound was classed as inactive.
